Screening results: PubChem BioAssay, several laboratories
This is a sample that favours compounds with a hit; in the whole collection about 3.3% have one here.
BoNT F protease: inhibitors of Botulinum neurotoxin F light chain protease; actives 0.22% (n = 360,000); inhibition, % at 10 µM; AID 588497; Multiplex microsphere protease cleavage assay, flow cytometry; in the data active = inhibition above about 35%, passing the limit was not always enough; inconclusive = no clear call, values can overlap the other calls; also: plate controls were buffer without enzyme for full effect and enzyme alone for no effect
MazEF act: activators of E. coli MazEF toxin-antitoxin RNase. P0AE70. FAM/BHQ RNA-DNA oligo cleavage fluorescence, 5 h. activation, % at 20 µM. actives 0.32% (n = 350,000). AID 504720; in the data active = activation above about 50%
Anthrax LF inh2: blocks Bacillus anthracis lethal factor protease | P15917 | multiplex microsphere protease cleavage assay, LF | inhibition, % at 10 µM | actives 0.12% (n = 360,000) | AID 588501; also: plate controls were buffer without enzyme for full effect and enzyme alone for no effect
Bead autofluor: flagged as autofluorescent in microsphere protease counterscreen; actives 3.1% (n = 360,000); AID 624483; compound autofluorescence counterscreen, microsphere flow cytometry; active compounds read high; fluorescence intensity (test concentration not listed); in the data active = fluorescence intensity above about 16000; inconclusive = no clear call, values can overlap the other calls
SSB-PriA inh: blocks PriA binding to SSB C-terminal tail; AlphaScreen SSBct-PriA binding, biotinylated peptide; inhibition, % at 33 µM; actives 0.6% (n = 430,000); in the data active = inhibition mostly above about 37%, no sharp cut-off; inactive = mostly below about 20%;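 also: plate controls were negative control peptide for no effect and reference peptide for full effect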
BoNT A protease: inhibitors of Botulinum neurotoxin A light chain protease | AID 588499 | multiplex microsphere protease substrate cleavage, flow cytometry | inhibition, % at 10 µM | actives 0.17% (n = 360,000); also: plate controls were buffer without enzyme for full effect and enzyme alone for no effect
* marks the source's active call; other numbers are inactive results; ? = inconclusive; . = no result shown; + = active, no number. Rule as the data show it, unless noted: active = inhibition above about 30%; inconclusive = no clear call, values can overlap the other calls; inactive = below that.

SMILES	BoNT F protease	MazEF act	Anthrax LF inh2	Bead autofluor	SSB-PriA inh	BoNT A protease
Cc1ccccc1Cc1c(C)nc2c(C(=O)NCc3ccco3)cnn2c1C	-5	-7	-4	17104*	-8	-4
CC(Nc1cc(N2CCN(C(=O)C(C)(C)C)CC2)ccc1[N+](=O)[O-])c1ccccc1 (configuration not stated)	-6	-6	-11	23558*	41*	-2
COc1ccc(-n2c(N)c(C(=O)NCc3ccco3)sc2=S)cc1	1	4	-1	3970	-5	0
Cc1nc(NCc2ccco2)[nH]c(=O)c1CCC(C)C	5	11	1	21901*	-3	3
c1ccc(N2CCN(c3c4c(nc5ncnn35)CCC4)CC2)cc1	6	2	-1	21815*	-1	3
CCOc1ccc(C(=O)N(CN2CCCC2=O)c2ccc(C)cc2)cc1	.	-4	.	.	-13	.
Cc1nn(C)cc1/C=N/O	12	5	-9	16844*	.	9
O=C(CCCN1C(=O)c2ccccc2C1=O)NCc1ccc(F)cc1	?	2	-3	3795	2	-8
O=C(CCc1csc(NC(=O)c2ccc[nH]c2=O)n1)NCCc1ccccc1	.	.	.	.	-6	.
C=CCN(CC=C)C(=S)Nc1ccccc1	1	-7	-1	22624*	-11	3
O=C(Cc1ccsc1)NCc1cncc(-c2cccs2)c1	.	.	.	.	-6	.
CCCN1CCCc2cc(CCNS(=O)(=O)Cc3ccccc3)ccc21	.	.	.	.	94*	.
O=C(CSc1nc2ccccc2c(=O)[nH]1)Nc1ccc(Br)cc1	-3	6	-9	6188	-24	-1
O=S(=O)(NCCOc1ccc2nnc(-c3cccc(F)c3)n2n1)c1ccccc1	.	.	.	.	-7	.
COc1ccc(C2CC(C(F)(F)F)n3nc(C(=O)NCCN4CCOCC4)cc3N2)cc1 (configuration not stated)	-4	10	-2	17087*	1	-1
O=C(CC(C(=O)N1CCc2ccccc21)n1ccnc1)NCc1ccccc1 (configuration not stated)	9	-15	-5	18019*	-3	10
Cc1ccc(-c2csc3nc(SCC(=O)NCCc4ccccc4)n(-c4ccccc4)c(=O)c23)o1	.	.	.	.	-5	.
O=C(NCC[C@H](O)c1ccc2c(c1)OCO2)C(=O)Nc1cccnc1	.	.	.	.	-1	.
CCOc1ccc(-n2c(=O)c3sccc3n(CC(=O)NCc3ccco3)c2=O)cc1	9	-7	-11	19457*	-2	9
CC(=O)c1c(O)n(-c2cccc(Cl)c2)c(=O)[nH]c1=O	.	.	.	.	1	.
CCOC(=O)c1nnn(-c2ccccc2)c1C	-7	-1	-1	24310*	2	?
COc1cc(C2N3CC4(C)CN2CC(C)(C3)C4)ccc1O (configuration not stated)	-1	-2	1	3867	2	1
Cc1cc(O)c(C(=O)/C=C/c2ccc(F)cc2)c(=O)o1	.	.	.	.	16	.
CC1CC(=O)N(CC(=O)NCc2ccco2)c2ccccc2S1 (configuration not stated)	-3	-1	-1	23847*	-3	-2
CC(=O)NS(=O)(=O)c1ccc(NC(=O)CCn2c(=O)oc3ccc(Cl)cc32)cc1	.	.	.	.	10	.
SMILES	BoNT F protease	MazEF act	Anthrax LF inh2	Bead autofluor	SSB-PriA inh	BoNT A protease
CC(C)c1ccccc1NC(=O)COC(=O)CCN1C(=O)/C(=C\C=C\c2ccccc2)SC1=S	6	48	18	2544	-12	40*
O=C(NCc1ccccc1F)C(=O)Nc1ccc2c(c1)OCO2	.	.	.	.	5	.
CN1C=CC=C/C1=C(/C#N)c1nc(-c2ccc(Cl)cc2)cs1	.	.	.	.	134*	.
CCCCCn1c(NS(=O)(=O)c2ccc(F)cc2)c(C(=O)OCC)c2nc3ccccc3nc21	.	.	.	.	55*	.
CCOc1ccccc1Nc1nc2ccccc2n2cnnc12	-1	10	-5	4075	-4	-1
COc1ccc(C2CC(=O)C3=C(C2)NC(C)=C(C(=O)Nc2ccccc2C)C3c2coc3ccc(C)cc3c2=O)cc1OC (configuration not stated)	-1	0	-2	23361*	-1	?
Cc1ccc(O)c(C(=O)c2coc(=N)c(C(=O)NC(C)C)c2)c1	0	8	-4	20781*	-2	?
COc1ccc(NC(=O)Nc2nc(CCC(=O)NCc3ccco3)cs2)cc1	.	.	.	.	3	.
Cn1c2ccccc2c2ncn(Cc3ccc(F)cc3)c(=O)c21	?	-2	11	4372	-8	?
COc1ccc2c(c1)c1ncn(CCN3CCNCC3)c(=O)c1n2C	2	1	-2	22441*	-1	2
Cc1c(C(=O)N2CCN(C(=O)c3cnn4ccccc34)CC2)cnn1-c1ccccc1	.	.	.	.	-10	.
O=c1[nH]c2cc3c(cc2c(=O)n1Cc1nc(-c2ccccc2Cl)no1)OCO3	.	.	.	.	-5	.
Cn1sc(NC(=O)c2ccc(Cl)cc2)nc1=O	-7	-7	-6	9060	-13	0
Cc1ccc(NC(=O)Cc2nnc(SCC(=O)NC3CCCC3)n2C)cc1	2	10	2	5137	-5	0
COc1cccc2cc(-c3nc(-c4cccs4)cs3)c(=O)oc12	-2	99*	13	3637	-35	17
Cc1ccc(CNC(=O)Nc2cccc(C)c2)cc1	-6	-2	-3	2262	-6	0
Cc1ccc(C=NNC(=O)C2COc3cc4ccccc4cc3O2)o1 (configuration not stated)	.	.	.	.	7	.
CCC(C)Sc1cc(-c2nc3cc(C)ccn3c2NC2CCCCC2)ccc1OC (configuration not stated)	2	-47	-12	23753*	23	-4
O=C(NN=Cc1c(O)n(CCc2ccccc2)c(=O)[nH]c1=O)c1ccncc1	.	.	.	.	-2	.
CS(=O)(=O)N1CCCC(C(=O)Nc2sccc2-c2nc3ccccc3s2)C1 (configuration not stated)	.	.	.	.	-11	.
CCn1c(NC(=O)c2ccc(F)cc2)c2ccccc2nc1=O	-4	23	-10	19832*	-5	-1
CCCCCn1c(NS(=O)(=O)c2ccccc2)c(S(=O)(=O)c2ccc(C)cc2)c2nc3ccccc3nc21	.	.	.	.	76*	.
CCN(CC)C(=O)CSc1nnc(-c2ccccc2)n1N	-4	9	-3	21307*	-3	-1
CCN(CC)c1ccc([C@H]2[C@@H]3CCCC[C@]3(O)CCN2CC(=O)NCc2ccco2)cc1	-9	2	0	4721	12	1
O=C(CSc1nc2ccccc2s1)CSc1nc2ccccc2s1	-3	-22	1	8021	-5	1
CC(C)c1nnc(SCC(N)=O)c2c1cnn2-c1ccccc1	.	.	.	.	-10	.
Cc1c(Cl)cccc1NC(=O)Cn1cccc1	-3	-2	-3	23242*	-2	1
Clc1ccc(Nc2ncnc3c2cnn3-c2ccccc2)cc1	-9	7	-8	5548	11	-1
O=C(c1csc2nc(-c3ccccc3)cn12)N1CCN(c2ccccc2)CC1	.	.	.	.	+	.
COc1ccc2nc(C)cc(N/N=C/c3cccc(OC)c3O)c2c1	-16	-19	-9	4113	.	7
